PubChem BioAssay (Tox21)
Where “and” joins values, the source holds several entries; their conditions need not be identical. Equal entries are not always repeated. Results filed as inconclusive are left out. A structure can be active in one record and inactive in another. Calls of active or inactive are those of the source. Unless noted, the call rests on the fitted dose curve; in most records, active means well fitted curve in the direction sought with a large enough effect in the repeat runs; inconclusive means weak or mixed curves; inactive means no such curve, though single readings can be large; an effect the other way counts as inactive or inconclusive.

Assays:
[1] = biological target: Estrogen receptor beta (Homo sapiens) (UniProt Q92731); assay: qHTS assay to identify small molecule agonists of the estrogen receptor beta (ER-beta) signaling pathway (AID 1259377; active means well fitted activation curve with a large enough effect in the signal ratio in the repeat runs, not every such curve was filed as active; the % refers to the signal ratio)
Outline: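 A UAS-controlled beta-lactamase reporter in ER-beta-UAS-bla HEK293T cells reports receptor activation. Compounds act for 16 hr at 37C in 2% charcoal-stripped serum, and a FRET substrate is read by fluorescence after 2 hours.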

[2] = biological target: Estrogen receptor beta (Homo sapiens) (UniProt Q92731); assay: qHTS assay to identify small molecule antagonists of the estrogen receptor beta (ER-beta) signaling pathway (AID 1259378; active means well fitted inhibition curve with a large enough effect in the signal ratio in the repeat runs, not every such curve was filed as active; the % refers to the signal ratio)
Outline: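 Antagonist mode: compounds added to beta-lactamase reporter HEK293T ER-beta-UAS cells stimulated with E2 (1nM final), 16 hr at 37C. LiveBLAzer B/G FRET substrate, 2 hours room temperature, fluorescence read-out.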

[3] = qHTS assay to identify small molecule agonists of the androgen receptor (AR) signaling pathway in the presence of an antagonist - cell viability counter screen (AID 1259379); further: nearly all actives have a fitted effect of over 25% in size; further: potency means the concentration at half of the fitted maximal effect
Outline: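 Viability counter screen: CellTiter-Fluor fluorescence, measured in the same wells as the luciferase read-out. MDA-kb2 cells, 3,000/well, with nilutamide at 3.0uM final and compounds at 15 concentrations, 16 hr at 37C, 0% CO2.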

[4] = qHTS assay to identify small molecule agonists of the estrogen receptor beta (ER-beta) signaling pathway - cell viability counter screen (AID 1259380); further: nearly all actives have a fitted effect of over 30% in size; further: potency means the concentration at half of the fitted maximal effect
Outline: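 Luminescence read-out (CellTiter-Glo, 30 min, room temp) taken in the same wells as the beta-lactamase reporter assay; ER-beta-UAS-bla HEK293T cells exposed to DMSO-dissolved compounds for 16 hr at 37C in 2% charcoal-stripped FBS medium.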

[5] = qHTS assay to identify small molecule antagonists of the estrogen receptor beta (ER-beta) signaling pathway - cell viability counter screen (AID 1259382);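 further: HEK293T cells carrying ER-beta-UAS-bla reporter stimulated with estradiol; series mostly up to about 92 µM; nearly all actives have a fitted effect of over 55% in size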
Outline: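 Luminescent ATP read-out (CellTiter-Glo, 30 min, RT) taken in the same wells as the bla reporter assay. HEK293T ER-beta-UAS-bla cells in 2% charcoal-stripped FBS were exposed to compounds with 1nM E2 for 16 hr at 37C.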

[6] = qHTS assay to identify small molecule agonists or antagonists of the thyroid stimulating hormone receptor (TSHR) signaling pathway - wild type cell line counter screen (AID 1259384; calls by dose curve)
Outline: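 Counter screen in untransfected Hek293: compounds (15-point titration, triplicate) plus phosphodiesterase inhibitor Ro20-1724 added after 18 h plating; 30 min RT. Intracellular cAMP via competitive d2/cryptate immunoassay, 1 h incubation.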

[7] = biological target: Thyrotropin receptor (Homo sapiens) (UniProt P16473); assay: qHTS assay to identify small molecule antagonists of the thyroid stimulating hormone receptor (TSHR) signaling pathway (AID 1259385; calls by dose curve; further: nearly all actives have a fitted effect of over 20% in size)
Outline: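 Antagonist mode: compound-treated TSHR-expressing HEK293 cells were stimulated with 1.5 ng/mL TSH (final) in presence of Ro20-1724 for 30 min at RT. HTRF cAMP detection after 1 h; each compound tested at 15 concentrations, triplicate.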

[8] = qHTS assay to identify small molecule agonists of the estrogen receptor alpha (ER-alpha) signaling pathway in the presence of an antagonist - cell viability counter screen (AID 1259386);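 further: cells exposed to compounds for 22 h at 37 °C before the viability read; nearly all actives have a fitted effect of over 30% in size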; further: potency means the concentration at half of the fitted maximal effect
Outline: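 Read-out: CellTiter-Fluor fluorescence after 1hr reagent incubation, measured in the same wells as the luciferase readout. VM7Luc4E2 cells were exposed to 15 compound concentrations with 10.0nM ICI-182,780 for 22hr at 37C.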

[9] = biological target: Progesterone receptor (Homo sapiens) (UniProt P06401); assay: qHTS assay to identify small molecule agonists of the progesterone receptor (PR) signaling pathway (AID 1346784; calls by dose curve; further: nearly all actives have a fitted effect of over 30% in size)
Outline: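 Agonist mode, quantitative HTS format in a HEK 293T line expressing a UAS-controlled beta-lactamase reporter; 16 hr compound exposure at 37C in 2% charcoal-stripped FBS, then LiveBLAzer B/G FRET fluorescence.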

[10] = biological target: Progesterone receptor (Homo sapiens) (UniProt P06401); assay: qHTS assay to identify small molecule antagonists of the progesterone receptor (PR) signaling pathway (AID 1346795; active means well fitted inhibition curve with a large enough effect in the signal ratio in the repeat runs, not every such curve was filed as active; the % refers to the signal ratio; further: potency means the concentration at half of the fitted maximal effect)
Outline: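 HEK293T PR-UAS-bla reporter cells in charcoal-stripped serum (2%) received compound after a 6 hr settling period, followed by R5020 agonist at 1 nM final; 16 hr incubation preceded the FRET substrate step and fluorescence measurement.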

[11] = qHTS assay to identify small molecule antagonists of the progesterone receptor (PR) signaling pathway - cell viability counter screen (AID 1346798); further: series mostly up to about 92 µM; nearly all actives have a fitted effect of over 50% in size
Outline: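 Same-well multiplex: after 16 hr at 37C with compound and R5020 stimulation, HEK293T cells carrying a UAS-bla reporter received LiveBLAzer substrate (2 hr RT), then CellTiter-Glo (30 min RT) for luminescent viability.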

[12] = qHTS assay to identify small molecule agonists of the progesterone receptor (PR) signaling pathway - cell viability counter screen (AID 1346799; calls by dose curve; further: nearly all actives have a fitted effect of over 45% in size)
Outline: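 Counter screen for cytotoxicity: compound-treated PR-UAS-bla HEK293T cells (16 hr, 37C, 5% CO2) were assayed with CellTiter-Glo, luminescence measured after 30 min at room temperature.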

[13] = qHTS assay to identify small molecule antagonists of the TGF-beta/Smad signaling pathway - cell viability counter screen (AID 1346824); further: nearly all actives have a fitted effect of over 50% in size
Outline: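 Cytotoxicity counter-screen run in the same wells as the beta-lactamase Smad reporter read: CellTiter-Glo luminescence after 30 min at room temperature. HEK 293T SBE-bla cells had 5 hr compound exposure at 37 C with TGF-beta1 (0.25 ng/mL stock).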

[14] = qHTS assay to identify small molecule agonists of the TGF-beta/Smad signaling pathway - cell viability counter screen (AID 1346829); further: top concentration of the series differs between compounds; nearly all actives have a fitted effect of over 45% in size
Outline: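 Tox21 qHTS format: SBE-bla HEK 293T cells treated with DMSO-dissolved compounds for 5 hr; CellTiter-Glo luminescence after 30 min at room temperature.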

[15] = qHTS assay to identify small molecule agonists of the TGF-beta/Smad signaling pathway (AID 1346859; active means well fitted activation curve with a large enough effect in the signal ratio in the repeat runs, not every such curve was filed as active; the % refers to the signal ratio; further: series mostly up to about 77 µM)
Outline: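 Smad-responsive beta-lactamase reporter cells (HEK 293T) received compounds from DMSO stocks after overnight attachment, were incubated 5 hr, then treated 2 hr with FRET substrate before dual-emission fluorescence measurement (405 nm excitation).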

[16] = Human pregnane X receptor (PXR) small molecule agonists, qHTS cell viability counter screen (AID 1346977); further: nearly all actives have a fitted effect of over 50% in size; further: potency means the concentration at half of the fitted maximal effect
Outline: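 Measures live-cell protease fluorescence (CellTiter-Fluor) in PXR-Luc HepG2 cells treated 24hr with compounds at 37C. Cells had 5hr to attach before pin transfer of DMSO solutions.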

[17] = biological target: Androgen receptor (Homo sapiens) (UniProt P10275); assay: qHTS assay to identify small molecule agonists of the androgen receptor (AR) signaling pathway in the presence of an antagonist (AID 1259381; calls by dose curve; further: nearly all actives have a fitted effect of over 15% in size)
Outline: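 Luciferase read-out (ONE-Glo, 30min room temperature) in MDA-kb2 MMTV-reporter cells; agonist mode run in presence of AR antagonist nilutamide, 3.0uM final. Compounds tested as 15-point series, 16hr exposure at 37C, 0% CO2.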

[18] = biological target: Thyrotropin-releasing hormone receptor (Homo sapiens) (UniProt P34981); assay: qHTS assay to identify small molecule antagonists of the thyrotropin-releasing hormone receptor (TRHR) signaling pathway (AID 1346877; active means well fitted inhibition curve with a large enough effect in the repeat runs, not every such curve was filed as active; further: series mostly up to about 51 µM)
Outline: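 HEK293/TRHR cells, 18 h, 37 °C; Ca2+ dye 2 h; cpd 5 min RT; TRH 1 nM final; fluorescence read 3 min, 1 s intervals; 15 concs, triplicate.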

[19] = biological target: Thyrotropin-releasing hormone receptor (Homo sapiens) (UniProt P34981); assay: qHTS assay to identify small molecule agonists of the thyrotropin-releasing hormone receptor (TRHR) signaling pathway (AID 1346891; calls by dose curve;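 further: HEK293 cells expressing TRHR with calcium dye readout; series mostly up to about 58 µM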)
Outline: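 Agonist-mode calcium mobilisation screen: TRHR-transfected HEK293 cells cultured overnight (18 h), dye-loaded for 2 h at 37 °C, exposed to compounds, and monitored by fluorescence for 3 min.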

[20] = biological target: Estrogen receptor (Homo sapiens) (UniProt P03372); assay: qHTS assay to identify small molecule agonists of the estrogen receptor alpha (ER-alpha) signaling pathway in the presence of an antagonist (AID 1259383; calls by dose curve; further: nearly all actives have a fitted effect of over 15% in size; further: potency means the concentration at half of the fitted maximal effect; on activation: top concentration of the series differs between compounds)
Outline: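 Luciferase luminescence (ONE-Glo, 30min at room temperature) measured in VM7Luc4E2 cells after 22hr compound exposure at 15 concentrations, with 10.0nM ICI-182,780 final present; cells express endogenous ER-alpha and carry four EREs upstream of luciferase.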
On the % scale 0 is the no-effect control and ±100 the full control effect.

Estrogen receptor beta (Homo sapiens), sequence (Q92731 whole entry, looked up): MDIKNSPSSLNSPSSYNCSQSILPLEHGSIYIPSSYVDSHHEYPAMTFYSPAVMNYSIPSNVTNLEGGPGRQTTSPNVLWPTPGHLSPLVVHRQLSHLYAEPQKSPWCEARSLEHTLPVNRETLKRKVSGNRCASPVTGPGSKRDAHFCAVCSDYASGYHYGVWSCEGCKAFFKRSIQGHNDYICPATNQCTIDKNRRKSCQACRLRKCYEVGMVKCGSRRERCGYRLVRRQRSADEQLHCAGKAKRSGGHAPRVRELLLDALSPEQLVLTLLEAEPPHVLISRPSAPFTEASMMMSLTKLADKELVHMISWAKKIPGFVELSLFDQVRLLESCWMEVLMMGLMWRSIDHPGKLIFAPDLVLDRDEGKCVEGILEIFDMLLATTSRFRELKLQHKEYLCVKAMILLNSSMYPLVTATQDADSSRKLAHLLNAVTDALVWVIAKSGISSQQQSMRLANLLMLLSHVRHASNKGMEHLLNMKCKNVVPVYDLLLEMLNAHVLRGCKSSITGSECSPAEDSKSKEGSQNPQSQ
Thyrotropin receptor (Homo sapiens), sequence (P16473 whole entry, looked up): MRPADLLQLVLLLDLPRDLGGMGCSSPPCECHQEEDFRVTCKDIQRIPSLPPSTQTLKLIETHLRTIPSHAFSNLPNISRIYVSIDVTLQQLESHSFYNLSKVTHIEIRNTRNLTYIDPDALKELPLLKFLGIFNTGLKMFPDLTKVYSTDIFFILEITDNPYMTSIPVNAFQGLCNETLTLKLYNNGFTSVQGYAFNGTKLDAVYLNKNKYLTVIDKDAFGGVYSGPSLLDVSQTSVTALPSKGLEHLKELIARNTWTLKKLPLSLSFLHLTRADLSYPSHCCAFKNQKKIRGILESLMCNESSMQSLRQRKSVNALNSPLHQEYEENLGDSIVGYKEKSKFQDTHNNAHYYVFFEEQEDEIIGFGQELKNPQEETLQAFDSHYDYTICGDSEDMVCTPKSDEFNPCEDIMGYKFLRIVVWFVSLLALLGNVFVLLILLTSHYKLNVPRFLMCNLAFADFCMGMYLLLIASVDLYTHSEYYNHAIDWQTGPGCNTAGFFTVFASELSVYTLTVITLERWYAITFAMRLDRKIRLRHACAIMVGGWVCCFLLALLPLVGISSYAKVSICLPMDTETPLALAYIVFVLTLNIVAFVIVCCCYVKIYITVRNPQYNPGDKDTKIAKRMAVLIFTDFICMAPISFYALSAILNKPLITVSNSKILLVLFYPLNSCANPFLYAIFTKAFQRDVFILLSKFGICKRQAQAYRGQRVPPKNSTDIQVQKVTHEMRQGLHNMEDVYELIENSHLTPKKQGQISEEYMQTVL
Progesterone receptor (Homo sapiens), sequence (P06401 whole entry, looked up): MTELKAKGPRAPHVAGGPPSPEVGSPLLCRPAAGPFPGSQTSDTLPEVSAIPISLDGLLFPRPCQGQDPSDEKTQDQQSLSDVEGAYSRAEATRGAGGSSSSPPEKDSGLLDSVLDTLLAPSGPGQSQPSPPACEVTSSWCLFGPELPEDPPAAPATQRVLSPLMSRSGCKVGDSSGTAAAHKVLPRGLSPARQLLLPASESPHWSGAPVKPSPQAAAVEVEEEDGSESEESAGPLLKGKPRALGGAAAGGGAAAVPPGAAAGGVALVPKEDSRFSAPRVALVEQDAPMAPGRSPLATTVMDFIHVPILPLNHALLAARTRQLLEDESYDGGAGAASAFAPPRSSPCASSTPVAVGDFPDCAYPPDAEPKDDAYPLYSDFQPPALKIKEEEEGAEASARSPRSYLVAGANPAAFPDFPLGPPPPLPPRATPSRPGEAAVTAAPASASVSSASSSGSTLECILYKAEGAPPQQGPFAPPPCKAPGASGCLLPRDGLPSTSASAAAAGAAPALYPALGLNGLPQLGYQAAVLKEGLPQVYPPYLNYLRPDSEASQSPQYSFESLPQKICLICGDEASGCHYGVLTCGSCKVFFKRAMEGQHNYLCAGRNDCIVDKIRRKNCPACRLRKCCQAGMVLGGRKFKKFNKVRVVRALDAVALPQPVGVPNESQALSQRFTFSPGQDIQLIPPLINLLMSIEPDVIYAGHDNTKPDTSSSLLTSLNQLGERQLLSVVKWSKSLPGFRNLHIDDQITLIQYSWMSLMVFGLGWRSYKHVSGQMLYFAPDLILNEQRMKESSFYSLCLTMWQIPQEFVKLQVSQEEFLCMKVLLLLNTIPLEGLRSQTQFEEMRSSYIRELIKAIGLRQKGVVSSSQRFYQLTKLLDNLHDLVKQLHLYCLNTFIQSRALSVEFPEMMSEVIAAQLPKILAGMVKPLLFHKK
Estrogen receptor (Homo sapiens), sequence (P03372 whole entry, looked up): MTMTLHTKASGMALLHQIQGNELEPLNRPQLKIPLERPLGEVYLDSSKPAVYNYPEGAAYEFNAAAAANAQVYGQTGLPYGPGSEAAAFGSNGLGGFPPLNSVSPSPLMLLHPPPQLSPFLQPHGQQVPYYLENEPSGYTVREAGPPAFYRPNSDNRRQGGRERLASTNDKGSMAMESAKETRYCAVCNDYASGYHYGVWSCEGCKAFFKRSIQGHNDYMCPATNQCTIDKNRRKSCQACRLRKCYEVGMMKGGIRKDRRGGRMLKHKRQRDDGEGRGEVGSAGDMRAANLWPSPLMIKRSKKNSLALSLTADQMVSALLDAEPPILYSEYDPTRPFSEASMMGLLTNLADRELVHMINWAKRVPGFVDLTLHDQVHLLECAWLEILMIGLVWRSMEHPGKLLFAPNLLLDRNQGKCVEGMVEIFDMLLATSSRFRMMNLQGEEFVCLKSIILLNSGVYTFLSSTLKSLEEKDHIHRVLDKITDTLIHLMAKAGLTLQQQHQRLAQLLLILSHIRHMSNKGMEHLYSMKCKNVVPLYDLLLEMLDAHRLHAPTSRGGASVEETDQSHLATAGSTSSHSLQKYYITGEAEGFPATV
Thyrotropin-releasing hormone receptor (Homo sapiens), sequence (P34981 whole entry, looked up): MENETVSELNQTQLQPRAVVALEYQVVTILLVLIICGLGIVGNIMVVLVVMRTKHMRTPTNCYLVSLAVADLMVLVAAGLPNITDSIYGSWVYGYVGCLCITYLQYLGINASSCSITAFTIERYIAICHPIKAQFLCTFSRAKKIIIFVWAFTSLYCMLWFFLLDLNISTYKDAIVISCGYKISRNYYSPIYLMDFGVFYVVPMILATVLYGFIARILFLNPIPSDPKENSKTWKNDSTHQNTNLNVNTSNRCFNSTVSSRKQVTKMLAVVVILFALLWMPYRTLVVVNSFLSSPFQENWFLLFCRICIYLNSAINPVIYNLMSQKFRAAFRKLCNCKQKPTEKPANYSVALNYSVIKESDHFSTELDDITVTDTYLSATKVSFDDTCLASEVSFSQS
Androgen receptor (Homo sapiens), sequence (P10275 whole entry, looked up): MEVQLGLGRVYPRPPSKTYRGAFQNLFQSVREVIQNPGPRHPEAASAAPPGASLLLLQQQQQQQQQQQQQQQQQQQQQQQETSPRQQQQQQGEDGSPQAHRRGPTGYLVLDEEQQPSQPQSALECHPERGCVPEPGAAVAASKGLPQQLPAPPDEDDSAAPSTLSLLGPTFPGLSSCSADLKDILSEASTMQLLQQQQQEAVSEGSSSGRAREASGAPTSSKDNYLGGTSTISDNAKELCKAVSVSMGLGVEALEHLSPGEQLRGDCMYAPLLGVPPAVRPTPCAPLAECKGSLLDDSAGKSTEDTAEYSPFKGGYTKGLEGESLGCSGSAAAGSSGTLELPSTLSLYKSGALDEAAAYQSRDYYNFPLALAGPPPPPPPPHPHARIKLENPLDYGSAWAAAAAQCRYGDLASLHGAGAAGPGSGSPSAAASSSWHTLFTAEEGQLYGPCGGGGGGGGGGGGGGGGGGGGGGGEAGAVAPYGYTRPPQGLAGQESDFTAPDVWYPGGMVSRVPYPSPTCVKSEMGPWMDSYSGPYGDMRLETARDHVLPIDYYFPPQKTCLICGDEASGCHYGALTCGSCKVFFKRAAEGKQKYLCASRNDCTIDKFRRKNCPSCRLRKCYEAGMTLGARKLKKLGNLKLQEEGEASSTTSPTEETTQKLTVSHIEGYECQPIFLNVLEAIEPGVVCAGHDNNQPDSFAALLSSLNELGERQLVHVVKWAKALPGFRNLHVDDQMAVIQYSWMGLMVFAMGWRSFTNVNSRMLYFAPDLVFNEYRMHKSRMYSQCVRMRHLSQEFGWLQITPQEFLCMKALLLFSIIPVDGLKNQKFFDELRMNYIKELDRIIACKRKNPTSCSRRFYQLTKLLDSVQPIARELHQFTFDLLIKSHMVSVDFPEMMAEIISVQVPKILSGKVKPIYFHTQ

CCNc1nc(Cl)nc(NC(C)(C)C#N)n1
inactive: Potency [1] | Potency [2] | Potency [3] | Potency [4] | Potency [5] | Potency [6] | Potency [7] | Potency [8] | Potency [9] | Potency [10] | Potency [11] | Potency [12] | Potency [13] | Potency [14] | Potency [15] | Potency [16]

COC(=O)Nc1nc2ccccc2[nH]1
inactive: Potency [1] | Potency [2] | Potency [3] | Potency [4] | outcome [17] | Potency [5] | Potency [6] | Potency [7] | Potency [8] | Potency [9] | Potency [10] | Potency [11] | Potency [12] | Potency [13] | Potency [14] | Potency [15] | Potency [18] | outcome [19] | Potency [16]

CC(C)COC(=O)c1ccccc1C(=O)OCC(C)C
inactive: Potency [1] | Potency [2] | Potency [3] | Potency [4] | Potency [5] | Potency [20] | Potency [6] | Potency [7] | Potency [8] | Potency [9] | Potency [10] | Potency [11] | Potency [12] | Potency [13] | Potency [14] | Potency [15] | Potency [18] | outcome [19] | Potency [16]

CSc1nc(NC(C)C)nc(NC(C)C)n1
inactive: Potency [1] | Potency [2] | Potency [3] | Potency [4] | Potency [5] | Potency [20] | Potency [8] | Potency [9] | Potency [11] | Potency [12] | Potency [13] | Potency [14] | Potency [15] | Potency [18] | outcome [19] | Potency [16]

O=NN1CCOCC1
inactive: Potency [1] | Potency [2] | Potency [3] | Potency [4] | Potency [5] | Potency [20] | Potency [6] | Potency [7] | Potency [8] | Potency [10] | Potency [11] | Potency [12] | Potency [13] | Potency [14] | Potency [15] | Potency [18] | outcome [19] | Potency [16]

S=c1[nH]c2ccccc2[nH]1
inactive: Potency [1] | Potency [2] | Potency [3] | Potency [4] | outcome [17] | Potency [6] | Potency [7] | Potency [8] | Potency [12] | Potency [13] | Potency [14] | Potency [15] | Potency [18] | outcome [19]
50.1 µM (active) and inactive: Potency [16]
active: Potency [10] 30.7 µM

ClC(Cl)(Cl)Br
inactive: Potency [1] | activity, negative = inhibition [2] -1.76% [at 19 µM] | Potency [3] | Potency [4] | Potency [5] | Potency [6] | Potency [7] | Potency [8] | Potency [10] | Potency [11] | Potency [12] | Potency [13] | Potency [14] | Potency [15] | Potency [18] | outcome [19] | Potency [16]

Cc1cccc(N=Nc2ccc(N(C)C)cc2)c1
inactive: Potency [1] | Potency [2] | Potency [5] | Potency [6] | Potency [7] | Potency [9] | Potency [11] | Potency [12] | Potency [13] | Potency [14] | Potency [15] | Potency [18] | outcome [19] | Potency [16]
active: Potency [3] 39.2 µM and 30.6 µM | Potency [4] 31.2 µM | Potency [20] 247 nM and 273 nM | Potency [8] 24.8 µM and 24.3 µM
